CYP2C19 activ = human CYP2C19 activators, primary screen, biochemical, luminescence; Cytochrome P450 2C19 (Homo sapiens), P33261; recombinant CYP2C19, luciferin-H EGE luminescence; stronger effect = higher value; 0 = fully inhibited enzyme, 1 = untreated enzyme; activation factor at 5 µM; 96,000 tested, under 10 active; AID 1025, 2008;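 active = activation factor of at least 2 at 5 µM in the primary screen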;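 note: 0 = wells with 2.5 mM tranylcypromine and 1 = vehicle-only wells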
Target sequence (P33261 whole entry, looked up): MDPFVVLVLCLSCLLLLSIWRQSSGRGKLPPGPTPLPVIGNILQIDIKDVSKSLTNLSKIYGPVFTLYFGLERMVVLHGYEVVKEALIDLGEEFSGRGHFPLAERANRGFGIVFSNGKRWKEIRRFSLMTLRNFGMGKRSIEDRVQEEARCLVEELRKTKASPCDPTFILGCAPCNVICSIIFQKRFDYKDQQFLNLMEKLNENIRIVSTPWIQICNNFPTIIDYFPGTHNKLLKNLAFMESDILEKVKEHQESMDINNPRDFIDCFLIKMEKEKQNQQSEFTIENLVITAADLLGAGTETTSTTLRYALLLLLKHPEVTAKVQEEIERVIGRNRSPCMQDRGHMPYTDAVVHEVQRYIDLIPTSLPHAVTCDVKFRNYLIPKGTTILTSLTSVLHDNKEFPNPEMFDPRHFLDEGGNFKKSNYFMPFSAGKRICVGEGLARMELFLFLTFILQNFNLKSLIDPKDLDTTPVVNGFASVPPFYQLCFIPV
CYP2C9 inhib = blockers of cytochrome P450 2C9 activity – biochemical, luminescence, ADME assay, primary screen; P11712; CYP2C9 Supersomes, luciferin-H conversion; inhibition, % at 5 µM; 20% of 96,000 active; AID 777, 2007;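 active = blocking of liver enzyme CYP2C9 beyond about 50% at 5 µM, limit read from the data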
sEH inh = soluble epoxide hydrolase inhibitors, primary screen, biochemical, human sEH. recombinant human sEH enzymatic activity assay. AID 707, 2007. inhibition, % at 2 µM. Bifunctional epoxide hydrolase 2 (Homo sapiens), P34913. 0.34% of 91,000 active; in the data active = inhibition above about 80%
CYP2C9 activ = human CYP2C9 activators, primary screen, biochemical, luminescence; Cytochrome P450 2C9 (Homo sapiens), P11712; recombinant CYP2C9, luciferin-H conversion; stronger effect = higher value; factor 1 = untreated enzyme, 0 = blocked; activation factor at 5 µM; 1.4% of 96,000 active;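 active = activation factor of 2 or more for CYP2C9 at a 5 µM dose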;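 note: 0 = sulfaphenazole-blocked wells and 1 = vehicle-only wells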
sEH act = soluble epoxide hydrolase activators, primary screen, biochemical, human sEH; purified human sEH enzymatic activity, activator screen; activation, % at 2 µM; 0.04% of 91,000 active; AID 717, 2007; in the data active = activation above about 37%
CYP2C19 inh = blockers of cytochrome P450 2C19 activity – biochemical, luminescence, ADME assay, primary screen. CYP2C19 Supersomes, luciferin-H EGE luminescence, 30 min. inhibition, % at 5 µM. 21% of 96,000 active. AID 778, 2007;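 active = CYP2C19 inhibition above a set limit at 5 µM in the primary screen, cut at about 50% in these data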;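 note: plate controls were negative control wells for no effect and 2.5 mM tranylcypromine positive control for full effect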
Numbers without * were called inactive; . = no result shown. Shown are actives, neighbours in structure and some others; about 27% of the full set was active somewhere.

SMILES	CYP2C19 activ	CYP2C9 inhib	sEH inh	CYP2C9 activ	sEH act	CYP2C19 inh
CC(=O)Nc1ccc(S(=O)(=O)N2CCN(C)CC2)cc1	0.9	-12	-5	1.1	6	6
CCOC(=O)c1c(C)oc2c1c(C=NCC1CCCO1)c(O)c1ccccc12 (stereo unspecified)	0.9	27	12	0.7	-12	11
C=CCSc1nnc(-c2cc(Br)ccc2N)c(=O)[nH]1	0.7	72*	.	0.3	.	32
C=CCOC(=O)C(C#N)c1nc2ccccc2nc1N1CCN(c2ccccc2OC)CC1 (stereo unspecified)	0.7	72*	.	0.3	.	31
Oc1ccc(-c2nc3ncccn3c2Nc2ccc3c(c2)OCO3)cc1	0.6	59*	10	0.4	-8	44
CCN(CC)S(=O)(=O)c1cccc(NC(=O)C2SC(=Nc3ccc(C)cc3C)C(C(=O)NCC3CCCO3)=C2N)c1 (stereo unspecified)	0.4	93*	-14	0.1	17	62*
COc1cc(/C=N/c2oc(-c3ccccc3)cc2C#N)ccc1O	1.1	9	8	0.9	-6	-9
CCOP(=O)(O)c1ccccc1OCCCCCOc1ccccc1P(=O)(O)OCC	1	18	-13	0.8	13	1
O=c1[nH]c2ccccc2n2c(-c3ccncc3)nnc12	0.9	11	-10	0.9	10	12
Cc1snc(S(=O)(=O)/C(C#N)=N/Nc2cccc(C(F)(F)F)c2)c1C#N	0.9	99*	-14	0	15	12
CSc1ccc(S(=O)(=O)NCc2ccc(Cl)cc2Cl)cc1	0.1	-136	7	2.4*	-4	86*
COc1ccc(CN2CCSCC2)cc1C	0.6	14	-10	0.9	11	38
Cc1nnc(SC(C)C(=O)Nc2ncc(Cl)cc2Cl)n1Cc1ccccc1 (stereo unspecified)	0.9	12	5	0.9	-6	11
CCC(C)[C@H](N)c1nnc(SCC(=O)Nc2cccc(Cl)c2)o1 (stereo partly specified)	0	50*	1	0.5	0	97*
CN(C)c1ccc(NC(=O)CN2CCN(S(=O)(=O)c3cc(Cl)ccc3Cl)CC2)cc1	0.7	-49	11	1.5	-9	32
COc1ccccc1C(O)Cc1nc2ccccc2n1C (stereo unspecified)	0.1	8	9	0.9	-10	95*
CCOC(=O)CC(N)c1ccc2c(c1)OCO2 (stereo unspecified)	0.5	8	6	0.9	-9	52*
CCOP(=O)(c1ccccc1)C1(O)CCCCC1 (stereo unspecified)	1.1	-14	-4	1.1	5	-11
Cc1nnc(NC(=O)CSc2ncnc3c2cnn3-c2ccccc2C)s1	1.2	37	5	0.6	-3	-18
COc1ccc(C(=O)Cn2nnc(-c3ccccc3NC(=O)C3CCCCC3)n2)cc1	0.8	85*	3	0.1	-5	19
COC(=O)/C(=C(/F)SCC(C)=O)C(F)(F)F	0.9	69*	-2	0.3	1	7
CCCOc1c(OC)cccc1C1CC(=O)Nc2cc3c(cc21)OCO3 (stereo unspecified)	0	52*	10	0.5	-12	96*
CC(C)CCNC(=O)C(c1ccco1)N(Cc1cccs1)C(=O)Cn1nnc2ccccc21 (stereo unspecified)	0.3	59*	.	0.4	.	73*
CS(=O)(=O)N(CC(=O)NC1CCCCCC1)Cc1ccc(Cl)cc1	0.8	15	-2	0.8	2	23
O=C(Cc1cn2ccsc2n1)Nc1nc2c(s1)CN(Cc1ccccc1)CC2	1.1	8	.	0.9	.	-7
SMILES	CYP2C19 activ	CYP2C9 inhib	sEH inh	CYP2C9 activ	sEH act	CYP2C19 inh
CN(CC(=O)NCCN1CCCCCC1)S(=O)(=O)c1cccc2nsnc12	1	3	4	1	-4	2
c1ccc(-c2nc3ccccc3nc2N2CCOCC2)cc1	0.5	20	-5	0.8	4	52*
CC(=O)Nc1ccc(OC(=O)c2ccco2)cc1	.	.	-4	.	4	.
O=c1oc(-c2ccco2)nc2sc3c(c12)CCCC3	.	.	0	.	3	.
O=C1NC2NC(=O)N(C(Cc3ccccc3)C(=O)O)C2N1 (stereo unspecified)	0.7	-17	-12	1.2	13	30
Cc1ccc(N(CC(=O)N/N=C/c2ccco2)S(=O)(=O)c2ccccc2)cc1	0.5	22	2	0.8	0	50
CCc1ccc(N(C)S(=O)(=O)c2ccc3[nH]cc(C(=O)NCCN4CCOCC4)c(=O)c3c2)cc1	0.8	60*	-4	0.4	1	24
CN(C)c1c([N+](=O)[O-])ncn1C	0.9	9	-12	0.9	6	14
COc1ccc(-c2nnc(-c3cc4c(ccc5ccccc54)oc3=O)o2)cc1	0.3	56*	-28	0.4	27	68*
COc1ccccc1-c1nnc(SCC(=O)Nc2nc(-c3ccccc3)cs2)n1C	0.1	98*	-2	0	1	91*
O=C(NC1CCCC1)C(c1cccs1)N(C(=O)c1ccno1)c1ccccc1 (stereo unspecified)	0.6	31	0	0.7	-1	38
Cc1nn(-c2ccccc2)c2c1C(c1cccs1)C(C#N)=C(N)O2 (stereo unspecified)	0.6	79*	6	0.2	-4	42
CCOC(=O)c1cnc(-n2nc(C)cc2C)nc1Nc1ccc(OC)cc1	1	0	-3	1	6	0
COCCSc1ccccc1C(=O)Nc1nncs1	1	-2	0	1	0	0
CCN(CC)S(=O)(=O)c1ccc(C(=O)Nc2c3c(nn2C(C)(C)C)CS(=O)(=O)C3)cc1	1	76*	12	0.2	-11	-3
O=C(NS(=O)(=O)c1ccccc1)c1ccccc1F	1.1	14	-8	0.9	14	-8
CCOC(=O)N1CCN(C(=O)C2c3cc(OC)c(OC)cc3C(=O)N3CCc4ccccc4C23)CC1 (stereo unspecified)	0.9	76*	4	0.2	-3	6
COc1ccc(NS(=O)(=O)c2ccc(S(=O)(=O)N3CCCC3)cc2)cc1	0.7	69*	-9	0.3	8	31
Cc1ccc(-c2cc3nn(-c4ccccc4)c(N)c3c(=O)o2)cc1	0.9	16	-5	0.8	8	12
O=C(N/N=C/C=C/c1ccccc1)c1cc2c(ccc3ccccc32)o1	1.1	-10	1	1.1	2	-5
CCOC(=O)c1oc2ccc(Br)cc2c1CSc1nnc(C)s1	0.5	59*	-9	0.4	13	54*
